Test results as given in PubChem BioAssay (NCI).
Compounds without any hit were thinned out: in the full panel of roughly 83,000, 20% have a hit.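 Growth was measured after 48 h exposure to one concentration of compound in 96-well plates. Values under 10 count as active.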 A number with no mark means an inactive call. Active and inactive are the calls of the source.

Tested on: NCI-H322M lung
Assay: NCI-60 one-dose screen, 48 h (100 = growth as untreated, 0 = no growth, -100 = all killed)
Conditions: 10 µM unless noted

SMILES | growth
COc1cc(/C=C\c2cc(OC)c(OC)c(OC)c2)cc(N/C=C\C(=O)c2cc(OC)c(OC)c(OC)c2)c1OC | 36.8%
N#C[S-].[Au+].c1ccc(CN2[CH-]N(Cc3ccccc3)C(c3ccccc3)=C2c2ccccc2)cc1 | 30.3%
O=[N+]([O-])c1ccc(OP(=O)(CCl)N(CCCl)CCCl)cc1 (stereo not drawn) | 103%
O=C1CC2(CC3(Cl)C(Cl)=C(Cl)C2(Cl)C3(Cl)Cl)C(=O)O1 (stereo not drawn) | 99.3%
COc1cc2c(cc1OCCCCCn1c(-c3ccco3)nc3ccccc31)N=C[C@@H]1CCCN1C2=O | -13% (active)
O=C(O)c1ccc([S-])cc1.[Au+].c1ccc(CN2[CH-]N(Cc3ccccc3)C(c3ccccc3)=C2c2ccccc2)cc1 | 7.67% (active)
N#C[Se]Cc1cc(-c2ccccc2)n(-c2ccc(S(N)(=O)=O)cc2)n1 | -5.66% (active)
COc1cc2c(cc1OCCCCn1c(-c3cccs3)nc3ccccc31)N=C[C@@H]1CCCN1C2=O | -30.5% (active)
COc1ccc(/C=C\c2cc(OC)c(OC)c(OC)c2)cc1OCC(=O)Nc1nc2ccc(F)cc2s1 | 70.8%
O=C(Nc1ccc([N+](=O)[O-])cc1)C(Cl)(Cl)Cl | 90.1%
C[CH2][Sn]([Cl])([Cl])[CH2]C.Oc1ccccc1C=NCCN=Cc1ccccc1O | 101%
C[N+]12CN3CN(CN(C3)C1)C2 | 110%
C[C@]12CC[C@@H]3c4ccc(Oc5nc(N6CC6)nc(N6CC6)n5)cc4CC[C@H]3[C@@H]1CCC2=O | 44.2%
c1ccc(COc2ccc3[nH]cc(CCN(Cc4ccccc4)Cc4ccccc4)c3c2)cc1 | 100%
[Au+].[N-]=C=O.c1ccc(CN2[CH-]N(Cc3ccccc3)C(c3ccccc3)=C2c2ccccc2)cc1 | 112%
CC1=C(CCCNS(C)(=O)=O)C2=C(C)C3(CC3)[C@@](C)(O)C(=O)C2=C1 | -3.8% (active)
C[C@]12CC[C@H]3[C@@H](CC[C@]4(O)C[C@@H](O[C@@H]5O[C@H](CO)[C@@H](O[C@@H]6OC[C@@H](O)[C@H](O)[C@H]6O)[C@H](O)[C@H]5O)CC[C@]34C=O)[C@@]1(O)CC[C@@H]2C1=CC(=O)OC1 | -13.2% (active)
CN1C(=O)N[C@H]2[C@@H]3NC(=O)c4ccc(Br)n4[C@@H]3C[C@]21O | -6.85% (active)
COC1OC(CO)C(O)C(O)[CH]1[Hg][O]C(C)=O (stereo not drawn) | 91.7%

SMILES | growth
OCc1ccc2c(c1)OCO2 | 104%
Nc1nnnc2nc[nH]c12 | 28.1%
CC1CCCC(C[N+](C)(C)C)C1=O (stereo not drawn) | 77.2%
CNC(=O)Oc1cccc(C(F)(F)F)c1 | 125%
COc1cc2c(cc1OCCCn1c(-c3ccccn3)nc3ccccc31)N=C[C@@H]1CCCN1C2=O | 25.7%
CCCCCCCOC(C(=O)OCCN(CC)CC)(c1ccccc1)c1ccccc1 | 98.7%
CC(=O)OCC1O[C@@H]([S-])C(OC(C)=O)[C@H](OC(C)=O)[C@@H]1OC(C)=O.[Au+].c1ccc(CN2[CH-]N(Cc3ccccc3)C(c3ccccc3)=C2c2ccccc2)cc1 | 82.7%
COc1ccc(C(=O)c2sc3nc4c(cc3c2N)N2CCC4CC2)cc1OC | 107%
CC(CC1CCCCC1)NCc1ccccc1 (stereo not drawn) | 95%
COc1ccc(/C=C\c2cc(OC)c(OC)c(OC)c2)cc1OCC(=O)Nc1nc2ccc(C(F)(F)F)cc2s1 | 64.7%
O=C1CCC2(O)[C@@H]3Cc4ccc(O)c5c4[C@]2(CCN3Cc2ccoc2)C1O5 (stereo partly drawn) | 110%
C/C(=C\c1cc(C(F)(F)F)nn1CCNC(=O)OC(C)(C)C)[C@@H]1C[C@@H]2O[C@]2(C)CCC[C@H](C)[C@H](O)[C@@H](C)C(=O)C(C)(C)[C@@H](O)CC(=O)O1 | 72.3%
CC(C)CCC(=O)O[C@H]1CC[C@H]2[C@@H]3CCC4=CC(=O)CC[C@]4(C)[C@H]3CC[C@]12C | 93.4%
ClCCN(CCCl)Cc1ccc(Nc2ccnc3cc(Cl)ccc23)cc1 | 79%
COc1cc(NC(C)CCCNC2CN3CCC2CC3)c2ncccc2c1 (stereo not drawn) | 63.3%
C=CCCCN=C=S | 80.7%
CCN(CC)CCOC(=O)C(OC(C)C)(c1ccccc1)c1ccccc1 | 99.6%
CCC1(C(C)C)C(=O)NC(=S)NC1=O | 106%
CC[C@]12C=CCN3CC[C@]4(C(=C(C(=O)OC)C1)Nc1cc(OC)c(OC(C)=O)cc14)[C@@H]32 | 39%
